We go through 26 compounds from PubChem BioAssay (EPA / NIEHS).

“And” between values parts separate entries of the source, which are not always exact repeats. Equal entries are not always repeated. Inconclusive results are not listed. Some compounds were tested as several samples or in several runs, with calls that do not always agree. The source made the active and inactive calls. Rule for the calls, unless noted: active = hit-call score of the fitted dose curve at least 0.9, where 1 is the maximum; inactive = score below 0.9.

Read-out in experiment [1]: Monokine induced gamma interferon (MIG), CXCL9 (gene 4283)
Put plainly: BSK_SAg_MIG: BioMAP Diversity Plus: SAg Assay for Monokine induced gamma interferon (MIG) Biomarker Activity (AID 2283092). Conditions: primary human HUVEC with PBMC; actives raise or lower the signal. In a few lines: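 Measures CXCL9 protein by ELISA in a human vascular primary-cell co-culture (umbilical vein endothelium with PBMC) 24 h after chemical addition. Activity is scored up or down from the DMSO control.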

Experiment [2] in a line: BSK_SAg_PBMCCytotoxicity: PBMC Cytotoxicity Assessment in the BioMAP Diversity Plus: SAg Assay (AID 2283093).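 For AC50: PBMC superantigen activated with SEB plus TSST-1 one hour after compound addition.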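 Note: fitted both ways against DMSO so a hit may be loss or gain of signal.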 Conditions: primary human HUVEC with PBMC. A digest of the protocol:
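PBMC viability by Alamar Blue reduction, fluorescence read at 546/580 nm after 6 h dye exposure. Cells were dosed 1 h before SEB plus TSST-1 activation (20 ng/mL final each), then held 90 h; endothelial/PBMC human co-culture.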

Read-out in experiment [3]: Interleukin-8 (IL8), CXCL8 (gene 3576)
Put plainly: BSK_SAg_IL8: BioMAP Diversity Plus: SAg Assay for Interleukin-8 (IL8) Biomarker Activity (AID 2283094). To be noted: primary human HUVEC with PBMC; actives raise or lower the signal. In a few lines:
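Primary human endothelial cells with PBMC, exposed 24 h; IL-8 determined by ELISA, analysed bidirectionally relative to DMSO.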

A short description of experiment [4]: BSK_SAg_Proliferation: Cell Proliferation Assessment in the BioMAP Diversity Plus: SAg Assay (AID 2283095).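 Note: relative cell number as total protein by SRB absorbance in sub-confluent culture.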 To be noted: primary human HUVEC with PBMC. In a few lines: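 A human primary co-culture of umbilical vein endothelium and blood mononuclear cells receives compound; relative cell number is quantified at 96 h by SRB staining and 560 nm absorbance, with DMSO-referenced bidirectional curve fitting.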

A short description of experiment [5]: BSK_SAg_SRB: Viability Assessment in the BioMAP Diversity Plus: SAg Assay (AID 2283096).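 Note: cells read one day after compound addition; hits may be either gain or loss of signal compared with DMSO.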 Conditions: primary human HUVEC with PBMC. A digest of the protocol: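 Compounds were added to a human vascular co-culture of umbilical vein endothelium and PBMC. After 24 h, parallel cultures were fixed with 10% TCA, stained with 0.1% sulforhodamine B and read at 560 nm. Gain or loss of signal was fitted relative to DMSO.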

Experiment [6] has as its target human Caspase 5 (CASP5), CASP5 (gene 838) (UniProt P51878). The experiment in a line: NVS_ENZ_hCASP5: NovaScreen (NVS) Enzymatic Assay for human Caspase 5 (CASP5) (AID 2283137; active = hit-call score of the fitted dose curve at least 0.9, where 1 is the maximum). In a few lines:
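Caspase 5 enzyme activity, detected as fluorescence signal loss, is measured in a biochemical format using E. coli-expressed protein. Reading occurs 2 hours post-dosing. Screening runs at 25 uM, with confirmed actives titrated to 50 uM maximum.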

The target of experiment [7] is human CYP2C9, CYP2C9 (gene 1559) (UniProt P11712). The experiment in a line: NVS_ADME_hCYP2C9: NovaScreen (NVS) CYP450-related Enzyme Activity (ADME) Assay for human CYP2C9 (AID 2283108; active = hit-call score of the fitted dose curve at least 0.9, where 1 is the maximum). A digest of the protocol: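 Recombinant human CYP2C9 expressed in SF9 cells, fluorogenic substrate, fluorescence read 0.75 h after dosing. Chemicals first run in duplicate at 10 uM, with actives followed in concentration series; loss of signal versus acetonitrile baseline.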

Experiment [8] deals with human CYP19A1, CYP19A1 (gene 1588) (UniProt P11511). Put plainly: NVS_ADME_hCYP19A1: NovaScreen (NVS) CYP450-related Enzyme Activity (ADME) Assay for human CYP19A1 (AID 2283098; active = hit-call score of the fitted dose curve at least 0.9, where 1 is the maximum). A digest of the protocol:
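Fluorescence intensity read-out; activity taken as signal loss relative to acetonitrile vehicle. Extracted enzyme, specific substrate, no cells, 0.5 h exposure. Duplicate single-point screen at 10 uM, then concentration–response follow-up for actives.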

The target in experiment [9] is human CYP2A6, CYP2A6 (gene 1548) (UniProt P11509). The experiment in a line: NVS_ADME_hCYP2A6: NovaScreen (NVS) CYP450-related Enzyme Activity (ADME) Assay for human CYP2A6 (AID 2283099; active = hit-call score of the fitted dose curve at least 0.9, where 1 is the maximum). A digest of the protocol: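 Loss of fluorescence signal relative to acetonitrile vehicle reported CYP2A6 inhibition in a cell-free system using insect-cell-derived enzyme. Readings were taken at 0.5 h; top concentration in follow-up dose series was 20 uM.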

Experiment [10] has as its target human CYP2B6, CYP2B6 (gene 1555) (UniProt P20813). The experiment in a line: NVS_ADME_hCYP2B6: NovaScreen (NVS) CYP450-related Enzyme Activity (ADME) Assay for human CYP2B6 (AID 2283101; active = hit-call score of the fitted dose curve at least 0.9, where 1 is the maximum). A digest of the protocol:
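Recombinant protein, specific fluorescent substrate, read at 1 h post-dosing. Primary: single 10 uM, duplicate; follow-up: concentration series. Activity = signal loss vs acetonitrile baseline, with positive and negative controls on every plate.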

Experiment [11] concerns the target human CYP2D6, CYP2D6 (gene 1565) (UniProt P10635). Put plainly: NVS_ADME_hCYP2D6: NovaScreen (NVS) CYP450-related Enzyme Activity (ADME) Assay for human CYP2D6 (AID 2283107; active = hit-call score of the fitted dose curve at least 0.9, where 1 is the maximum). A digest of the protocol:
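Biochemical fluorescence assay, insect-cell-derived enzyme. Read at 1 h; inhibition taken from loss of signal against acetonitrile. Screened at 10 uM in duplicate, with concentration series for actives.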

Experiment [12] has as its target human CYP1A2, CYP1A2 (gene 1544) (UniProt P05177). The experiment in a line: NVS_ADME_hCYP1A2: NovaScreen (NVS) CYP450-related Enzyme Activity (ADME) Assay for human CYP1A2 (AID 2283102; active = hit-call score of the fitted dose curve at least 0.9, where 1 is the maximum). A digest of the protocol:
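Inhibition scored as decrease in fluorescent product versus acetonitrile negative control. Enzyme: insect-cell recombinant human CYP1A2, substrate-specific, cell-free. Reading at 0.5 h; 10 uM duplicate initial screen with positive and negative controls on every plate.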

In experiment [13] the target is rat CYP2A2, Cyp2a2 (gene 24895) (UniProt P15149). Put plainly: NVS_ADME_rCYP2A2: NovaScreen (NVS) CYP450-related Enzyme Activity (ADME) Assay for rat CYP2A2 (AID 2283116; active = hit-call score of the fitted dose curve at least 0.9, where 1 is the maximum). In a few lines: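 Compounds first tested in duplicate at 10 uM, then in singleton concentration series up to 20 uM when over threshold. Activity of the recombinant enzyme read by fluorescence at 0.2 h, normalised to acetonitrile vehicle.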

The target in experiment [14] is rat CYP2C11, Cyp2c11 (gene 29277) (UniProt P08683). Put plainly: NVS_ADME_rCYP2C11: NovaScreen (NVS) CYP450-related Enzyme Activity (ADME) Assay for rat CYP2C11 (AID 2283118; active = hit-call score of the fitted dose curve at least 0.9, where 1 is the maximum). A digest of the protocol: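 Screened first at 10 uM in duplicate, hits followed by concentration-response. Recombinant rat enzyme activity monitored by fluorescence 0.33 h post-dosing, normalised to acetonitrile negative control.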

The test system of another experiment is rat CYP2C6, gene 293989. Put plainly: NVS_ADME_rCYP2C6: NovaScreen (NVS) CYP450-related Enzyme Activity (ADME) Assay for rat CYP2C6 (AID 2283120; active = hit-call score of the fitted dose curve at least 0.9, where 1 is the maximum). In a few lines:
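Compounds first tested in duplicate at 10 uM, hits (e.g. 30% inhibition) re-run in singleton dose series to a 20 uM top concentration. Enzyme activity of recombinant rat CYP2C6 measured via fluorescent substrate turnover after 1 h; acetonitrile baseline.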

A further experiment has as its system rat CYP3A1, gene 25642. Put plainly: NVS_ADME_rCYP3A1: NovaScreen (NVS) CYP450-related Enzyme Activity (ADME) Assay for rat CYP3A1 (AID 2283126; active = hit-call score of the fitted dose curve at least 0.9, where 1 is the maximum). In a few lines: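 Compounds went first at 10 uM duplicate, then to series with 20 uM maximum. Fluorescence from substrate turnover by the recombinant enzyme was measured 0.5 h post-dosing, inhibition scored against acetonitrile vehicle.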

Sequence of human CYP2D6, CYP2D6 (gene 1565) (P10635 whole entry, looked up): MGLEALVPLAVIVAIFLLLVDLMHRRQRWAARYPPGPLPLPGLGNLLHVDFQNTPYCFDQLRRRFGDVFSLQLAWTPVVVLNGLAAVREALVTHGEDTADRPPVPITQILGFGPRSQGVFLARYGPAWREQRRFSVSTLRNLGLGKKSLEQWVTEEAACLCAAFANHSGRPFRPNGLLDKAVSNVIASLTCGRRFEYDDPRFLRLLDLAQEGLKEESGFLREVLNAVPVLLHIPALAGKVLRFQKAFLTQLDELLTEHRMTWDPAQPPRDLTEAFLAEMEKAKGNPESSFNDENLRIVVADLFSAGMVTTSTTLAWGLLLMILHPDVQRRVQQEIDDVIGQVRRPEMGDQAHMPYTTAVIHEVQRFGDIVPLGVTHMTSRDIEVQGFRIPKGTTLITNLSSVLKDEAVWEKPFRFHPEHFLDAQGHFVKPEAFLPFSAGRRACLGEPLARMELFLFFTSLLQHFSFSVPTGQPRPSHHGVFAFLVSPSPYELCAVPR
Sequence of human CYP2C9, CYP2C9 (gene 1559) (P11712 whole entry, looked up): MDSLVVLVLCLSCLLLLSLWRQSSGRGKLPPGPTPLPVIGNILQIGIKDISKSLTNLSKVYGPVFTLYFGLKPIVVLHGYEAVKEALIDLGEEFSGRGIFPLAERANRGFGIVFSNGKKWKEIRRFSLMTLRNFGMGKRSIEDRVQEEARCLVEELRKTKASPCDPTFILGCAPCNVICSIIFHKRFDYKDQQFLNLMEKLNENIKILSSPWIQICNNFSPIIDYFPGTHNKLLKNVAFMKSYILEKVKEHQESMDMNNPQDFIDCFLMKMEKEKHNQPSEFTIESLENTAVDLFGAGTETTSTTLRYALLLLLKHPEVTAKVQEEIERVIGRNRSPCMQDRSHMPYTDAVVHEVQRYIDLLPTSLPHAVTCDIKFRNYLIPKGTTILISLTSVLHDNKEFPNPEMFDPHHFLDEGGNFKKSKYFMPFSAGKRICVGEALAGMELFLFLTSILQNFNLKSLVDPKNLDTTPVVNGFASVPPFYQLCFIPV
Sequence of human CYP2A6, CYP2A6 (gene 1548) (P11509 whole entry, looked up): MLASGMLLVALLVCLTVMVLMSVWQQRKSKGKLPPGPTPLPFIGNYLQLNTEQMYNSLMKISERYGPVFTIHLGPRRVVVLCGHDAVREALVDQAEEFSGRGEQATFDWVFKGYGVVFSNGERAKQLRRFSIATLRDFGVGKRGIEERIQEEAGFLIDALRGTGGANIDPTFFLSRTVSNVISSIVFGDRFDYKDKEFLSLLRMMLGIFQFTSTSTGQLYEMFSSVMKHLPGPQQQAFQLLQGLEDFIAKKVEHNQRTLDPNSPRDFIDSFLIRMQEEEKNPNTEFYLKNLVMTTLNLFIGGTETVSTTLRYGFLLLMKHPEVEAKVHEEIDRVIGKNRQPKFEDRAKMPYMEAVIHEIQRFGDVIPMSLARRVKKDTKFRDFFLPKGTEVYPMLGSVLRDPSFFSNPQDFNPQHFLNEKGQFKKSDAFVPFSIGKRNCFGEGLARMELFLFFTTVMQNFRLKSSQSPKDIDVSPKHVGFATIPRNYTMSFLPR
Sequence of rat CYP2A2, Cyp2a2 (gene 24895) (P15149 whole entry, looked up): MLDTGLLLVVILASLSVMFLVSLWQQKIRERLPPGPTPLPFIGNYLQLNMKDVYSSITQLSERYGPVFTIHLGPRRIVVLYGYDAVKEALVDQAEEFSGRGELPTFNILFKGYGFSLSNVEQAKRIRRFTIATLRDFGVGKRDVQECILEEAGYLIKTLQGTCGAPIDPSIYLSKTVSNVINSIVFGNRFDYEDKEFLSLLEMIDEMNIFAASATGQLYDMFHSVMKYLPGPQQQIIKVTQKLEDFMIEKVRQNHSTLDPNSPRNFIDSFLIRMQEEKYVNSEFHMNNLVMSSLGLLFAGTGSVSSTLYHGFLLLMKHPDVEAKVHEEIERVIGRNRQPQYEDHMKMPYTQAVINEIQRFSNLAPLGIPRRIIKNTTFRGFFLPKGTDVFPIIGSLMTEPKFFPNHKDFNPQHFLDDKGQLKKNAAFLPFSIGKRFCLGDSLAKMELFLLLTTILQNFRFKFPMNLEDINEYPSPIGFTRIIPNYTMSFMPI
Sequence of human CYP2B6, CYP2B6 (gene 1555) (P20813 whole entry, looked up): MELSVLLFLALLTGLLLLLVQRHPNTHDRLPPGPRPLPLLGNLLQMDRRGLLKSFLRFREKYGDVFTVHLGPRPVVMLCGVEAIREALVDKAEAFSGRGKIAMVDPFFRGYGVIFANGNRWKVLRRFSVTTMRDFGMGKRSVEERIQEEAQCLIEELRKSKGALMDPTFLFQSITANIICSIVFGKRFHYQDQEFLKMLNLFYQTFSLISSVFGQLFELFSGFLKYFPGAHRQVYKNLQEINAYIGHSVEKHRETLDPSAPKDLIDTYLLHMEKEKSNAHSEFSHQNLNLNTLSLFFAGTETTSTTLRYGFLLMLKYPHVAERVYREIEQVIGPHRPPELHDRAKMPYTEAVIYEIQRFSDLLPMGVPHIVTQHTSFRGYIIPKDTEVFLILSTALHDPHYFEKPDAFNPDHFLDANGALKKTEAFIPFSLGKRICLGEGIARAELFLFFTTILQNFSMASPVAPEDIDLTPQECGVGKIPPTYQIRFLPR
Sequence of rat CYP2C11, Cyp2c11 (gene 29277) (P08683 whole entry, looked up): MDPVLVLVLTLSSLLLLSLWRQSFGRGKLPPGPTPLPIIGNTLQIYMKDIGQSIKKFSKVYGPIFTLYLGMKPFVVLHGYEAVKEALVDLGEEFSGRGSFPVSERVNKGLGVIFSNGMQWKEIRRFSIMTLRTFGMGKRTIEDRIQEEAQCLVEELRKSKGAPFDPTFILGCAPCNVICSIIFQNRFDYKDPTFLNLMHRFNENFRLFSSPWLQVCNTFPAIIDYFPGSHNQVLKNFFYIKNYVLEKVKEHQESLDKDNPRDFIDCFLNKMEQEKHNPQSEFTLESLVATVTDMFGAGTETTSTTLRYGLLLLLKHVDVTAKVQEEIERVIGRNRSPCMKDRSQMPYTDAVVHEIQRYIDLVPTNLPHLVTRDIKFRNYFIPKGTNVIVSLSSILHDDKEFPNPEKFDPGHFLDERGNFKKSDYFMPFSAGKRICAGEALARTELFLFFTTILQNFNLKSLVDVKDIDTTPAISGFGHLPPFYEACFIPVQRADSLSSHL
Sequence of human Caspase 5 (CASP5), CASP5 (gene 838) (P51878 whole entry, looked up): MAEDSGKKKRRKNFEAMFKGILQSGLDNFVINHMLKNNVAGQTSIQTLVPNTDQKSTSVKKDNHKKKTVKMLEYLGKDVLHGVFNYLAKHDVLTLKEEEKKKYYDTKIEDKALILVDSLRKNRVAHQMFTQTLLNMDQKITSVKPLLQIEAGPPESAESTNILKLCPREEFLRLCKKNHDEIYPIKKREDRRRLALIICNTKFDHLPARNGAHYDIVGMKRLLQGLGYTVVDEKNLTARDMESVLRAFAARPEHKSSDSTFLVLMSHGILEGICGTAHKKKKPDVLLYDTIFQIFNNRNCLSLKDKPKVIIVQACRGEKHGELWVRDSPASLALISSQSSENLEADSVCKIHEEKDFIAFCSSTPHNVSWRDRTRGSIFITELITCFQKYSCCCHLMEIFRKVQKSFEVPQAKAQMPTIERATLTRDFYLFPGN
Sequence of human CYP19A1, CYP19A1 (gene 1588) (P11511 whole entry, looked up): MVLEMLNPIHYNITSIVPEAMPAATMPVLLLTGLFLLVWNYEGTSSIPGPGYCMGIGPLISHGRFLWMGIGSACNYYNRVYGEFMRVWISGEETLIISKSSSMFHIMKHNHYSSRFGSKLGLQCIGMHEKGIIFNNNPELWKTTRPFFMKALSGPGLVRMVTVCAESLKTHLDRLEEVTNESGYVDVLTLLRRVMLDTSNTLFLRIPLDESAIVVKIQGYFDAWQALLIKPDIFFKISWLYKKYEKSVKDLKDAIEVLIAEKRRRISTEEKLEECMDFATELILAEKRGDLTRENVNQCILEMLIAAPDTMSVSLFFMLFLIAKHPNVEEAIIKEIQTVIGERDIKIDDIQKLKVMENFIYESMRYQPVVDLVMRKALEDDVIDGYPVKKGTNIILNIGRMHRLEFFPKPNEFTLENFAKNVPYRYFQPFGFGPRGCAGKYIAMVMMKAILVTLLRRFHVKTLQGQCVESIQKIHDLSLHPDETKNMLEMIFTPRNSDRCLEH
Sequence of human CYP1A2, CYP1A2 (gene 1544) (P05177 whole entry, looked up): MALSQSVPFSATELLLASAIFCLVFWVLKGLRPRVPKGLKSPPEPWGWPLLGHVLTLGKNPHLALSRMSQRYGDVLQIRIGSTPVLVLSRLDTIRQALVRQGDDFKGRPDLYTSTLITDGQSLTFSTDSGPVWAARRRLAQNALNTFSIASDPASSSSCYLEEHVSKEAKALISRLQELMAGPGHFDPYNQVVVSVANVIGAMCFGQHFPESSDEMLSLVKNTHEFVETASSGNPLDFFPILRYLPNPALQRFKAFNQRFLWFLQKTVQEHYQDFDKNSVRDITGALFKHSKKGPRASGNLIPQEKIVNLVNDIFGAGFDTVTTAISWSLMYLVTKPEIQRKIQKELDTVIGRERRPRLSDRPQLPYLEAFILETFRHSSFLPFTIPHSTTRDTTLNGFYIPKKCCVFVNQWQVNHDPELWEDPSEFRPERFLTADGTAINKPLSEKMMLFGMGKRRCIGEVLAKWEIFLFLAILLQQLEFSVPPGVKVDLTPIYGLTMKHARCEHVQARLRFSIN

As for `O=Cc1ccccc1C=O`, the outcome in experiment [1], in [2], in [3], in experiment [4], in experiment [5] and in experiment [6] was inactive.
In the case of `CCCCc1nc2cccnc2n1Cc1ccc(-c2ccccc2-c2nnn[nH]2)cc1`, the result in experiment [1], in experiment [2], in [3], in [4] and in experiment [5] was inactive. Besides, in experiment [7], the AC50 is 2.96 µM (active).
For `O=C(NS(=O)(=O)/C=C/c1cccs1)c1ccc(F)cc1Br`, the outcome in [1], in [2], in [3] and in experiment [5] was inactive. Moreover, the values for the AC50 in experiment [4] and in experiment [7] were 3.54 µM (active) and 4.11 µM (active), respectively.
In the case of `C=CCCCCCCCCCCCC`, the result in experiment [1], in [2], in [3], in experiment [4] and in experiment [5] was inactive.
For `NC=O`, the result in [1], in experiment [2], in experiment [3], in [4] and in [5] was inactive.
As for `O=C(O)CC(O)(CC(=O)O)C(=O)O`, the outcome in experiment [1], in experiment [2], in [4] and in [5] was inactive.
As to `COC(=O)CCC(=O)OC`, the result in [1], in experiment [2], in [3], in [4] and in experiment [5] was inactive.
`CS(=O)(=O)c1ccc([C@@H](C[C@H]2CCC(=O)C2)C(=O)Nc2cnccn2)cc1Cl`: the result in experiment [1], in experiment [2], in experiment [3], in experiment [4] and in experiment [5] was inactive.
Turning to `CC(C)c1cccc(C(C)C)c1NC(=O)NS(=O)(=O)c1cc(C(C)(C)O)co1`, the result in [1], in experiment [2], in experiment [4] and in experiment [5] was inactive.
Turning to `CC(C)COC(=O)CCCCC(=O)OCC(C)C`, the outcome in experiment [1], in experiment [2], in experiment [3], in experiment [4] and in [5] was inactive.
As for `CC(=O)CC(c1ccccc1)c1c(O)c2ccccc2oc1=O` (configuration not stated), the outcome in experiment [1], in experiment [2], in [3], in experiment [4] and in [5] was inactive.
For `O=C1NC(=O)C(c2ccccc2)(c2ccccc2)N1`, the outcome in experiment [1], in [2], in experiment [3], in [4] and in [5] was inactive.
On to `CC(C)OC(=O)C(C)(C)Oc1ccc(C(=O)c2ccc(Cl)cc2)cc1`, for which the outcome in [1], in experiment [2] and in [7] was inactive. Also, the values for the AC50 in experiment [3], in experiment [4] and in experiment [5] were 29.1 µM (active), 29.5 µM (active) and 28.9 µM (active), respectively.
As to `Cc1cc(SC2=C(O)C[C@@](CCc3ccc(N)cc3)(C(C)C)OC2=O)c(C(C)(C)C)cc1CO`, the outcome in experiment [1], in [2], in experiment [3], in [4], in experiment [5] and in experiment [8] was inactive.
Turning to `O=C1OC(c2ccc(O)cc2)(c2ccc(O)cc2)c2ccccc21`, the AC50 in experiment [1] was 36.8 µM (active); in experiment [3] it was 20 µM (active); in [4] it was 29.3 µM (active); in [7], 6.81 µM (active). For the same compound, the result in experiment [2], in experiment [5], in experiment [9] and in experiment [10] was inactive.
As to `CCCCCCCCCC[N+](C)(C)[O-]`, the result in [1], in experiment [2], in [3], in experiment [4] and in [5] was inactive. Also, in [11], the AC50 is 2.69 µM (active).
In the case of `C/C=C/C=C/C(=O)O`, the outcome in [1], in [2], in experiment [3], in [4], in experiment [5] and in experiment [8] was inactive.
In the case of `Cn1cnc2c1c(=O)[nH]c(=O)n2C`, the result in [1], in experiment [2], in [3], in experiment [4], in [5] and in [6] was inactive.
As to `CC(C)c1cccc(C(C)C)c1`, the result in [1], in experiment [2], in experiment [4] and in experiment [5] was inactive.
With `NCCOCCOCCN`, the outcome in [1], in experiment [2], in experiment [3], in experiment [4] and in [5] was inactive.
On to `NC1CCCCC1`, for which the result in [1], in experiment [2], in [3], in [4], in [5] and in [9] was inactive. Moreover, the result in experiment [10] was inactive.
`S=c1[nH]c2ccccc2s1`: the result in [1], in [2], in experiment [3], in experiment [4], in experiment [5] and in experiment [12] was inactive. The AC50 in experiment [9] was 4.85 µM (active); in experiment [10], 1.28 µM (active); in experiment [11], 6.77 µM (active); in experiment [7] it was 7.33 µM (active).
As to `CCN(CC)CCOc1ccc(C(=C(Cl)c2ccccc2)c2ccccc2)cc1`, the AC50 in experiment [1] is 13.8 µM (active); in [2] it was 6.29 µM (active); in experiment [3], 7.87 µM (active); in [4] it was 3.54 µM (active); in experiment [5] it was 11.1 µM (active); in experiment [10], 11.3 µM (active). Besides, the AC50 was 2.38 µM (active) in experiment [11]; 6.93 µM (active) in experiment [7]; 3.22 µM (active) and 5.8 µM (active) in experiment [13]; 6.05 µM (active) and 5 µM (active) and 325 nM (active) in experiment [14]; 4.06 µM (active) and 3.54 µM (active) and 4.76 µM (active) in the experiment with rat CYP2C6, gene 293989; 6.26 µM (active) in the experiment with rat CYP3A1, gene 25642. The call in experiment [13] was inactive.
As to `Cc1cn([C@H]2C=C[C@@H](CO)O2)c(=O)[nH]c1=O`, the outcome in experiment [1], in experiment [2], in experiment [3], in experiment [4] and in experiment [5] was inactive.
For the compound `CCCCCCCC(=O)OC`, the result in [1], in [2], in experiment [3], in experiment [4] and in experiment [5] was inactive.
As for `CCCC(=O)O`, the outcome in experiment [1], in experiment [2] and in [5] was inactive. Also, the AC50 in experiment [4] was 33.7 µM (active).
